{
  "source": "PubChem BioAssay (Tox21)",
  "note": "A number with no mark means an inactive call. Calls come from the whole dose curve; as a rule, active = well fitted curve in the direction sought with a large enough effect in the repeat runs; inconclusive = weak or mixed curves; inactive = no such curve, though single readings can be large; an effect the other way counts as inactive or inconclusive. Records with an inconclusive call do not appear. % is set by controls: 0 for no effect and ±100 for the full control effect. Note: nearly all actives have a fitted effect of over 50% in size.",
  "data": [
    {"assay": "A CellTox Green Cytotoxicity Assay to monitor cytotoxicity in HEK293 cells - 0 hour (AID 1224869)", "details": "CellTox Green fluorescence; series mostly up to 76.8 µM; cytotoxicity: at the top concentration", "in_short": "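Homogeneous no-lysis format: HEK293 cell suspension mixed with CellTox Green reagent, seeded, incubated 5 h at 37 C/5% CO2, then dosed by pintool with compound in DMSO.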", "values": [
      {"compound": "CC(=O)Nc1ccc(C)cc1", "cytotoxicity": "2.12%"},
      {"compound": "CCC1COC(=O)O1", "note": "(stereo not given)", "cytotoxicity": "-1.06%"},
      {"compound": "C[CH2][Ge]([Cl])([CH2]C)[CH2]C", "cytotoxicity": "-11.5%"},
      {"compound": "Oc1ccccc1Cc1ccccc1O", "cytotoxicity": "-6.4%"},
      {"compound": "CCCCCN(CCCOC)C(=O)C(CCC(=O)O)NC(=O)c1ccc(Cl)c(Cl)c1", "note": "(stereo not given)", "cytotoxicity": "-3.89% [at 35.3 µM]"},
      {"compound": "NS(=O)(=O)c1ccccc1OC(F)(F)F", "cytotoxicity": "1.86%"},
      {"compound": "CC(=O)OCCCc1ccccc1", "cytotoxicity": "0.645%"},
      {"compound": "Cc1ccccc1C", "cytotoxicity": "-0.392%"},
      {"compound": "NC(=O)NNC(N)=O", "cytotoxicity": "-3.14%"},
      {"compound": "CCCCCCCCCCCCCCCC(=O)NCCO", "cytotoxicity": "8.32% [at 35.3 µM]"},
      {"compound": "C=CCOc1c(Br)cc(Br)cc1Br", "cytotoxicity": "-16.3%"},
      {"compound": "CC(C)COC(=O)COc1ccc(Cl)cc1Cl", "cytotoxicity": "1.54%"},
      {"compound": "CCCCC(C)C(=O)O", "note": "(stereo not given)", "cytotoxicity": "-0.999%"},
      {"compound": "CCCCCCCCCCCCCCCCI", "cytotoxicity": "0.206% [at 15.8 µM]"},
      {"compound": "COc1ccc(NS(=O)(=O)c2ccc(N)cc2)nn1", "cytotoxicity": "5.38% [at 35.3 µM]"},
      {"compound": "O=c1[nH]c(=O)c2ccccc2o1", "cytotoxicity": "3.12% [at 35.3 µM]"},
      {"compound": "CNCc1ccccc1", "cytotoxicity": "-1.6% [at 35.3 µM]"},
      {"compound": "CCCCCCCCCCC", "cytotoxicity": "0.578%"},
      {"compound": "C=CCOc1c(Br)cc(C(C)(C)c2cc(Br)c(OCC=C)c(Br)c2)cc1Br", "cytotoxicity": "-4.06% [at 35.3 µM]"},
      {"compound": "O=C(O)/C=C/c1ccccc1", "cytotoxicity": "-7.67%"},
      {"compound": "C[C@H](CCC(=O)NCC(=O)O)[C@H]1CC[C@H]2[C@@H]3[C@H](O)C[C@@H]4C[C@H](O)CC[C@]4(C)[C@H]3C[C@H](O)[C@]12C", "cytotoxicity": "3.44%"},
      {"compound": "CCCOC(=O)CCCCC(=O)OCCC", "cytotoxicity": "-6.22%"},
      {"compound": "O=C(Oc1ccccc1C(=O)O)c1ccccc1O", "cytotoxicity": "7.66% [at 35.3 µM]"},
      {"compound": "CCCCCCCCCCCCCCCCCCN(C)C", "cytotoxicity": "17.6% [at 35.3 µM]"},
      {"compound": "CC(=O)Nc1ncc([N+](=O)[O-])s1", "cytotoxicity": "3.35% [at 35.3 µM]"},
      {"compound": "COc1cccc2sc(N)nc12", "cytotoxicity": "-1.01%"}
    ]},
    {"assay": "qHTS RealTime-Glo MT Cell Viability Assay in HepG2 cells - 40 hour (AID 1224870)", "details": "RealTime-Glo luminescence; series mostly up to 76.8 µM; activity change, negative = cytotoxic: at the top concentration", "in_short": "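HepG2 cells (600/well) mixed with RealTime-Glo MT reagent, settled 5 h at 37 C/5% CO2 before compound addition. Nonlytic NanoLuc luminescence from viable-cell prosubstrate reduction read repeatedly during 40 h treatment at 37 C.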", "values": [
      {"compound": "CC(=O)Nc1ccc(C)cc1", "activity change, negative = cytotoxic": "-0.453%"},
      {"compound": "CCC1COC(=O)O1", "note": "(stereo not given)", "activity change, negative = cytotoxic": "3.57%"},
      {"compound": "Cc1cccc(Nc2ccncc2S(=O)(=O)NC(=O)NC(C)C)c1", "activity change, negative = cytotoxic": "2.37% [at 35.3 µM]"},
      {"compound": "Oc1ccccc1Cc1ccccc1O", "activity change, negative = cytotoxic": "-2.22%"},
      {"compound": "CCCCCN(CCCOC)C(=O)C(CCC(=O)O)NC(=O)c1ccc(Cl)c(Cl)c1", "note": "(stereo not given)", "activity change, negative = cytotoxic": "3.62% [at 35.3 µM]"},
      {"compound": "NS(=O)(=O)c1ccccc1OC(F)(F)F", "activity change, negative = cytotoxic": "0.602%"},
      {"compound": "CN[C@@H]1[C@@H](O)[C@@H](O[C@@H]2[C@H](O)[C@H](O[C@H]3OC(CN)=CC[C@H]3N)[C@@H](N)C[C@H]2N)OCC1(C)O", "note": "(stereo not given in full)", "activity change, negative = cytotoxic": "5.18% [at 35.3 µM]"},
      {"compound": "CCC(C)(C)C1CCC(=O)CC1", "activity change, negative = cytotoxic": "6.24%"},
      {"compound": "Cc1ccccc1C", "activity change, negative = cytotoxic": "0.587%"},
      {"compound": "NC(=O)NNC(N)=O", "activity change, negative = cytotoxic": "1.72%"},
      {"compound": "CCCCCCCCCCCCCCCC(=O)NCCO", "activity change, negative = cytotoxic": "1.99% [at 35.3 µM]"},
      {"compound": "O=C(O)c1ccc(OCCN2CCCCC2)cc1", "activity change, negative = cytotoxic": "1.05% [at 35.3 µM]"},
      {"compound": "C=CCOc1c(Br)cc(Br)cc1Br", "activity change, negative = cytotoxic": "-1.76%"},
      {"compound": "O=CN1CCOCC1", "activity change, negative = cytotoxic": "-1.91%"},
      {"compound": "CCCCCCCCOC(C)=O", "activity change, negative = cytotoxic": "0.436%"},
      {"compound": "CC(C)COC(=O)COc1ccc(Cl)cc1Cl", "activity change, negative = cytotoxic": "0.537%"},
      {"compound": "O=c1[nH]c(=O)c2ccccc2o1", "activity change, negative = cytotoxic": "-0.0871% [at 35.3 µM]"},
      {"compound": "CNCc1ccccc1", "activity change, negative = cytotoxic": "-0.959% [at 35.3 µM]"},
      {"compound": "O=C(COCCOCCOCC(=O)Nc1c(I)cc(I)c(C(=O)O)c1I)Nc1c(I)cc(I)c(C(=O)O)c1I", "activity change, negative = cytotoxic": "-2.24% [at 35.3 µM]"},
      {"compound": "CCCCCCCCCCC", "activity change, negative = cytotoxic": "-1.63%"},
      {"compound": "C=CCOc1c(Br)cc(C(C)(C)c2cc(Br)c(OCC=C)c(Br)c2)cc1Br", "activity change, negative = cytotoxic": "11.8% [at 35.3 µM]"},
      {"compound": "C[C@H](CCC(=O)NCC(=O)O)[C@H]1CC[C@H]2[C@@H]3[C@H](O)C[C@@H]4C[C@H](O)CC[C@]4(C)[C@H]3C[C@H](O)[C@]12C", "activity change, negative = cytotoxic": "1.93%"},
      {"compound": "CCCOC(=O)CCCCC(=O)OCCC", "activity change, negative = cytotoxic": "2.3%"},
      {"compound": "CN(C)CCOCCN(C)CCO", "activity change, negative = cytotoxic": "1.67%"},
      {"compound": "CC(C)SCc1ccco1", "activity change, negative = cytotoxic": "-2.92% [at 35.3 µM]"},
      {"compound": "CCNC(=O)NCCCOc1cccc(CN2CCCCC2)c1", "activity change, negative = cytotoxic": "-1.83% [at 35.3 µM]"},
      {"compound": "COc1cc(C=O)ccc1OC(=O)C(C)C", "activity change, negative = cytotoxic": "-3.41%"},
      {"compound": "O=C(Oc1ccccc1C(=O)O)c1ccccc1O", "activity change, negative = cytotoxic": "1.82% [at 35.3 µM]"},
      {"compound": "CCCCCCCCCCCCCCCCCCN(C)C", "activity change, negative = cytotoxic": "-3.42% [at 35.3 µM]"}
    ]}
  ]
}
